Test results published in PubChem BioAssay.

Legend:
[1] = system: Human papillomavirus type 1a protein E7 (residues 44-93); test: HPV1a E7 fragment binders on microarrays, primary screen, biochemical, small-molecule microarray, residues 44-93, 635 nm fluorescence (AID 1108); settings: small-molecule microarray binding, fluorescence 635 nm; higher = more signal;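 also: E7 fragment applied at 1 µg/mL in TBST for 1 h at 4 C; score combines spot fluorescence with its signal to noise ratio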
[2] = modulators of HCV replicon luciferase signal, primary screen, HCV replication inhibitor project, Huh7 cells, luciferase reporter (AID 1109); settings: 48 h, higher = more signal;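 also: huh7 hepatoma cells harbouring a luciferase neomycin HCV replicon reporter; luciferase luminescence as measure of HCV replicon replication; test concentration not given here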
[3] = molecular target: Left-right determination factor 2 (Homo sapiens) (UniProt O00292); test: LEFTY2 binders on small-molecule microarrays, primary screen, biochemical, small-molecule microarray, 635 nm fluorescence scan (AID 1110); settings: LEFTY2 binding, higher = more signal
Left-right determination factor 2 (Homo sapiens), sequence (O00292 whole entry, looked up): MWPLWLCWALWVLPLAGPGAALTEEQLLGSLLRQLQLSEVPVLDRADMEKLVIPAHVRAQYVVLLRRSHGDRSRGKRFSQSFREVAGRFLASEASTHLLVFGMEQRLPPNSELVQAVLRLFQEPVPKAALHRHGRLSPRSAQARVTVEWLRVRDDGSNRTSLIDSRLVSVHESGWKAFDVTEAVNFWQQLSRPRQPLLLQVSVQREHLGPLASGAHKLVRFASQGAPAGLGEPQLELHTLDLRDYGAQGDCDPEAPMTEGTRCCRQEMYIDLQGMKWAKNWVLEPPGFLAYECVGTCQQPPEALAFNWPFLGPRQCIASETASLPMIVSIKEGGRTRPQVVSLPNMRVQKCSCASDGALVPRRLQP

[4] = molecular target: Calmodulin-1 (Homo sapiens) (UniProt P0DP23); test: CALM1 binders on microarrays, EGTA buffer, profiling panel, biochemical, small-molecule microarray, Cy5-labelled CALM1 (AID 1111); settings: Cy5-CALM1 binding fluorescence, higher = more signal;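 also: labelled calmodulin applied in Tris saline Tween buffer holding calcium plus EGTA and DTT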
[5] = molecular target: Calmodulin-1 (Homo sapiens) (UniProt P0DP23); test: calcium-bound CALM1 binders on microarrays, profiling panel, artefact control for SMM control-protein annotation, biochemical, small-molecule microarray, Cy5-labelled CALM1, plus calcium (AID 1112); settings: Cy5-CALM1 binding fluorescence, higher = more signal;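 also: score merges spot fluorescence with signal to noise from triplicate slides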
[6] = small-molecule microarray binders of probe aWnt5a, primary screen, biochemical, biotinylated probe, 635/667 nm fluorescence (AID 1113); settings: higher = more signal;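 also: score merges 667 nm fluorescence intensity with signal-to-noise per printed feature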
[7] = small-molecule microarray binders of probe aShh, primary screen, biochemical, biotinylated probe, 635/667 nm fluorescence (AID 1114); settings: higher = more signal;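 also: probe is biotin-labelled aShh protein from a stem cell growth factor screen; measures binding of labelled protein to compounds printed on the slide; score merges feature fluorescence at 667 nm with signal-to-noise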
[8] = small-molecule microarray binders of probe aNog, primary screen, biochemical, biotinylated probe, 635/667 nm fluorescence (AID 1115); settings: higher = more signal;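 also: probe is biotinylated aNog protein used at 0.15 µg/mL for 1 h at 4 C; z-score combines 667 nm fluorescence of each spot with its signal to noise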
[9] = molecular target: Torsin-1A-interacting protein 1 (Homo sapiens) (UniProt Q5JTV8); test: LAP1 binders from COS7 cell lysate, primary screen, small-molecule microarray, 635/667 nm fluorescence (AID 1116); settings: COS7-hLAP1 lysate binding, 635 nm fluorescence, higher = more signal
Torsin-1A-interacting protein 1 (Homo sapiens), sequence (Q5JTV8 whole entry, looked up): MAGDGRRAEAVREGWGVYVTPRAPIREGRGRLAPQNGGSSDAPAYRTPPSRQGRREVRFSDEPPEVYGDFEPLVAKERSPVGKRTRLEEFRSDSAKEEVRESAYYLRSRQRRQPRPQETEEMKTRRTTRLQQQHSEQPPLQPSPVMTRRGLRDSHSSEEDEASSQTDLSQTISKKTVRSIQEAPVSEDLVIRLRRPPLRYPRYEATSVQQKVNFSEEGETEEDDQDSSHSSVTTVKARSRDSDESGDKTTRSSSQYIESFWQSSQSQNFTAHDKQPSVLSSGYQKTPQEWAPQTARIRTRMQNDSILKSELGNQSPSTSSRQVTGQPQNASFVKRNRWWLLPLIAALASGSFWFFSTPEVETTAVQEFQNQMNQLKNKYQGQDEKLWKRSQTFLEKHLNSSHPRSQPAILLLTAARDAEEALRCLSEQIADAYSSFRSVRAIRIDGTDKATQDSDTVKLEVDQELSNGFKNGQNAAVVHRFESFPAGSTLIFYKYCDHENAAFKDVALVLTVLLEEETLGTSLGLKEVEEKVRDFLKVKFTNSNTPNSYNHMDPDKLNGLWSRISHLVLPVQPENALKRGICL

[10] = molecular target: Alpha-bungarotoxin (Bungarus multicinctus) (UniProt P60615); test: alpha-bungarotoxin binders on microarray, profiling panel, artefact control for SMM control protein annotation, biochemical, small-molecule microarray, Alexa647 label, 635/667 nm fluorescence (AID 1117); settings: alpha-BTX-A647 binding fluorescence, higher = more signal
Alpha-bungarotoxin (Bungarus multicinctus), sequence (P60615 whole entry, looked up): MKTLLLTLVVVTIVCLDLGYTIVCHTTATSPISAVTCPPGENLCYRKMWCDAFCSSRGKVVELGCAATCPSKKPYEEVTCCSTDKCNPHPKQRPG

Structure (SMILES)	composite z-score [1]	z-score [2]	composite z-score [3]	composite z-score [4]	composite z-score [5]	composite z-score [6]	composite z-score [7]	composite z-score [8]	composite z-score [9]	composite z-score [10]
CCCC[C@@H]1C[C@H]1[C@@H](NC(=O)c1ccco1)c1ccc(Cl)cc1	1.28	-2.37	0.232	1.68	1.1	-0.0125	0.336	0.314	1.4	1.33
C=CCNC(=O)[C@H]1[C@@H]2C(=O)O[C@@H](c3ccccc3)[C@@H](c3ccccc3)N2[C@@H](c2ccc(O)cc2)[C@]12C(=O)N(C(=O)OCCOC)c1ccc(C#CCNC(N)=O)cc12	0.863	-0.767	1.01	-0.0456	0.143	0.0077	-0.0769	0.0989	0.585	1.07
CN(C)C(=O)[C@]1(Cc2ccccc2CN=[N+]=[N-])N=C(c2ccc(OCCCO)cc2)O[C@@H]1c1ccccc1CN=[N+]=[N-]	1.47	-3.12	0.189	0.324	0.708	0.216	0.249	0.76	1.39	0.832
CCOC(=O)C[C@H]1[C@H](OC(=O)c2ccc(C(=O)c3ccccc3)cc2)[C@@H](NC(=O)c2ccc(-c3ccccc3)cc2)c2cc(OCCCO)ccc2N1C(=O)c1ccccc1	1.3	-1.1	0.342	0.228	-0.119	0.193	-0.0709	-0.632	0.191	0.706
C#CCN(Cc1ccccc1Br)C(/C=C/c1ccccc1)CO (stereo not given)	-0.413	-3.49	-0.362	-0.669	-0.423	-0.16	0.0494	-0.443	0.104	0.0125
CCOC(=O)C[C@H]1[C@H](OC(=O)Cc2ccc3c(c2)OCO3)[C@@H](NC(=O)c2ccc(-c3ccccc3)cc2)c2cc(OCCCO)ccc2N1C(=O)c1ccc2ccccc2n1	0.226	-1.37	0.445	0.284	-0.788	-0.0828	-0.146	-0.261	0.142	0.0797
COc1ccc(C(=O)Nc2ccc(CN3C(=O)[C@@]4(O[C@@H](CCO)[C@H]([Si](C)(C)c5ccc(OC)cc5)[C@H]4C)c4ccccc43)cc2)cc1	0.908	-5.15	0.861	0.0404	-0.608	0.0367	-0.0146	0.0395	1.12	0.643
CCCCC(O)C1C=CC2C(=O)N(c3ccccc3)C(=O)C2N1Nc1ccccc1F (stereo not given)	0.392	-0.472	0.22	1.48	-0.124	0.241	0.261	1.87	1.21	3.13
O=C1OCCC/C=C\[C@H]2OC34C=CCN(Cc5ccccc5)C(=O)[C@H]3N(CCCCCCO)C(=O)[C@@H]4C12 (stereo not given in full)	0.103	-1.3	-1.74	-0.046	0.572	-0.206	-0.0337	-0.355	-1.03	-0.313
CC(=O)N1Cc2ccccc2C[C@@]2(COC(c3ccc(OCCCO)cc3)=N2)C1=O	0.612	-1.62	0.827	1.79	0.845	0.0587	0.412	0.114	1.7	1.88
CCCCCN1CC=CC23O[C@@H]4/C=C\CCCOC(=O)C4[C@H]2C(=O)N(C(CO)C(C)C)[C@@H]3C1=O (stereo not given in full)	-0.453	0.568	-0.358	-0.33	-0.272	-0.0107	-0.416	-0.158	0.174	-0.0063
CC(C)N1C(=O)c2ccccc2[C@](C)(C(=O)NCc2ccccc2)[C@@H]1c1ccc(CO)cc1	-0.375	0.0554	-1	-0.742	-0.514	-0.0735	-0.19	-0.141	1.13	-0.491
COCCOC(=O)N1C(=O)[C@@]2(c3cc(C#Cc4ccc(OC)cc4)ccc31)[C@H](C(=O)N1CCCCCCC1)[C@H]1C(=O)O[C@H](c3ccccc3)[C@H](c3ccccc3)N1[C@@H]2c1ccc(OCCO)cc1	0.114	-1.7	1.47	1.88	1.2	0.543	2.15	2.9	2.98	1.14
O=C1O[C@H](c2ccccc2)[C@H](c2ccccc2)N2[C@H]1[C@@H](C(=O)N1CCN(c3ncccn3)CC1)[C@]1(C(=O)Nc3ccc(C#CC4=CCCCC4)cc31)[C@H]2c1ccc(O)cc1	1.41	-1.98	0.144	0.961	0.336	-0.0721	-0.221	0.113	0.792	1.44
CN(C)CCCNC(=O)[C@@]1(C)c2ccccc2C(=O)N(Cc2cc(F)cc(C(F)(F)F)c2)[C@H]1c1ccc(CO)cc1	-0.0947	-1.8	-1.66	-0.483	-0.643	-0.251	0.0121	0.338	-0.94	1.32
COc1ccc([Si](C)(C)[C@H]2[C@H](CCO)O[C@@]3(C(=O)N(Cc4ccc(N5C(=O)COc6ccccc65)cc4)c4ccccc43)[C@@H]2C)cc1	0.49	-4.92	-1.45	0.471	0.601	-0.147	-0.153	0.201	-0.373	0.11
CC(C)C(=C=CC[C@@H](O)c1ccccc1OCCO)CCO	-0.79	-1.49	0.156	0.084	-0.21	-0.0836	-0.0471	-0.371	-0.549	0.606
O=C(c1ccccc1)N1Cc2ccccc2[C@@H]2OC(c3ccc(OCCCO)cc3)=N[C@]2(Cc2ccccc2)C1=O	1.29	-1.58	0.243	0.978	-0.0808	0.0825	-0.305	-0.364	0.215	1.19
O=C1OCCC=C[C@H]2OC34C=CCN(CCN5CCOCC5)C(=O)[C@H]3N(CCCCCCO)C(=O)[C@@H]4C12 (stereo not given in full)	-0.149	-0.135	-0.0529	-0.304	-1.07	-0.178	-0.289	-0.484	0.551	-0.288
CCCN1C(=O)[C@]2(CCS(=O)(=O)c3ccccc3)N=C(c3ccc(OCCCO)cc3)O[C@@H]2c2ccccc21	1.42	-2.49	0.16	3.15	-0.0613	-0.0643	0.0893	-0.153	1.74	1.14
[N-]=[N+]=NCc1ccccc1C[C@]1(C(=O)NCC(O)CO)N=C(c2ccc(OCCCO)cc2)O[C@H]1c1ccccc1 (stereo not given in full)	0.722	-1.82	-1.84	1.51	1.24	-0.0405	-0.0211	1.06	0.846	0.19
